We go through 11 compounds from PubChem BioAssay AID2189 (The Scripps Research Institute Molecular Screening Center, 2009).

For orientation: inhibition means the drop in the measured response relative to a control, in per cent.

This is one part of the list. Values without a mark were called inactive. Active and inactive are the calls of the source. Rule as the data show it: active = inhibition above about 4.9%; inactive = the rest.

In the test the test system is metallo-beta-lactamase IMP-1 (Pseudomonas aeruginosa). The test can be described thus: inhibition of IMP-1 substrate hydrolysis – biochemical, epi-absorbance, hits shared with VIM-2 screen, confirmation (AID 2189).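 Also: 0% = enzyme with vehicle and 100% = vehicle without enzyme.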 Particulars: purified IMP-1 enzyme, at 5.6 µM, hits give high values.
With `Nc1c(C(=O)c2cccs2)sc2nsc(SCCN3CCCCC3)c12`, the inhibition is 18.4% (active).

For `NC(=O)c1ccc(NC(=O)COC(=O)c2c3c(nc4ccccc24)/C(=C\c2ccc4c(c2)OCO4)CCC3)cc1`, the inhibition is -2.29%. Regarding `C/C(=N\Nc1ccc(S(N)(=O)=O)cc1[N+](=O)[O-])c1cccs1`, the inhibition is 10.6% (active). The figure for `COc1cc(/C=C2/SC(=S)N(Cc3ccccc3)C2=O)cc(OC)c1O` is 9.27% (active); for `Cc1nn(C)cc1N1C(=O)c2cccc3c(N)ccc(c23)C1=O` it is 29.8% (active); for `CN1C(=O)c2cccc3c(N)ccc(c23)C1=O` it is 36.2% (active). In the case of `c1ccc(-c2nccc(-c3ccc(-n4cnc5ccccc54)cc3)n2)nc1` it was 0.59%.

Consider `NS(=O)(=O)c1ccc(NC(=O)COC(=O)c2c3c(nc4ccccc24)/C(=C\c2ccc4c(c2)OCO4)CCC3)cc1`, for which the inhibition was -2.39%. For `Cc1cc2nc3c(=O)n(Cc4ccccc4)c(=O)[nH]c3nc2cc1N`, the inhibition is 13.2% (active). Take `CCC(=C/c1sc2ccc3ccccc3c2[n+]1C)/C=C1\Sc2ccc3ccccc3c2N1C`: the inhibition is 27.6% (active).

Regarding `Oc1ccc2ccc3cccc[n+]3c2c1`, the inhibition is 23.2% (active).
